{
  "source": "PubChem BioAssay AID1851",
  "about": "(National Center for Advancing Translational Sciences (NCATS), 2009)",
  "note": "About 5,800 (36%) of roughly 16,000 compounds were called active. Not shown: some 23% with an inconclusive outcome. Some of the results follow. Values without a mark were called inactive. Calls come from the whole dose curve; as a rule, active = well fitted curve in the direction sought with a large enough effect; inconclusive = small, poorly fitted or top-dose-only effect, or effect the other way; inactive = no such curve, though single readings can be large or run the other way. % is set by controls: 0 for no effect and ±100 for the full control effect.",
  "data": [
    {"molecular_target": "Cytochrome P450 2C19 (Homo sapiens) (UniProt P33261)", "sequence (P33261 whole entry, looked up)": "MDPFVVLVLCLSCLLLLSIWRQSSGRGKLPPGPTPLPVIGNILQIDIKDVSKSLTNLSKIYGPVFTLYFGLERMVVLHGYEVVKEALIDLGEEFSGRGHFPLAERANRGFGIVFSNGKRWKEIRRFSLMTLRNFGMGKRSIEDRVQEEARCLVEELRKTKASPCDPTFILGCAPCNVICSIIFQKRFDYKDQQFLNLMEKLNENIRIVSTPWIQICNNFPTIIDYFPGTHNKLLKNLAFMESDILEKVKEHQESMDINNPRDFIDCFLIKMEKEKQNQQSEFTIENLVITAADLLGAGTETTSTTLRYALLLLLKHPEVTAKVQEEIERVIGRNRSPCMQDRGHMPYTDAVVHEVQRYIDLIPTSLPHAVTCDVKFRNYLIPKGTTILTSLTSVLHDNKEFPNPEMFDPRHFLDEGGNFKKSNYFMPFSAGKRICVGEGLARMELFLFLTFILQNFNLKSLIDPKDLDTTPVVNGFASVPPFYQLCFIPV", "assay": "Cytochrome panel assay with activity outcomes", "conditions": "recombinant CYP, pro-luciferin dealkylation, luminescence, p450-cyp2c19; series mostly up to 57.1 µM; activity, negative = inhibition: at the top concentration", "values": [
      {"smiles": "COc1ncc2ncc(=O)n(Cc3ccc(F)cc3)c2n1", "AC50": "7940 nM (active)"},
      {"smiles": "CCOc1ccc(NC(=O)CCNS(=O)(=O)c2ccc3c(c2)c(=O)n(C)c(=O)n3C)cc1", "activity, negative = inhibition": "-24.2%"},
      {"smiles": "COCCCNC(=O)c1c(N)n(/N=C/c2ccccn2)c2nc3ccccc3nc12", "AC50": "10000 nM (active)"},
      {"smiles": "CCNC(=S)N1CC(C)OC(C)C1", "note": "(stereo not drawn)", "activity, negative = inhibition": "13.7%"},
      {"smiles": "COC(=O)[C@H](CCSC)NC(=O)C/C=C\\[C@@H](C)CO", "activity, negative = inhibition": "35.2% [at 11.4 µM]"},
      {"smiles": "C[C@@H]1CCC[C@H](C)N1NC(=O)c1ccc(Cl)c(S(N)(=O)=O)c1", "activity, negative = inhibition": "5.63% [at 25.6 µM]"},
      {"smiles": "O=C(NNC(=O)C1CCCCC1)c1cnccn1", "activity, negative = inhibition": "-21.2%"},
      {"smiles": "CCC(=O)c1ccc(OCc2ccc(C(=O)OC)cc2)c(OC)c1", "AC50": "3160 nM (active)"},
      {"smiles": "N=C(N)SCc1ccc(Cl)cc1Cl", "note": "(tested in a mixture with another compound)", "activity, negative = inhibition": "-2.42% [at 11.4 µM]"},
      {"smiles": "CCn1c(-c2ccccc2Cl)nn(CC(=O)Nc2ccc(OC)cc2)c1=S", "AC50": "3550 nM (active)"},
      {"smiles": "Nc1nc2c(c(=O)[nH]1)N[C@H](CCNc1ccc(C(=O)O)cc1)CN2", "activity, negative = inhibition": "0.2% [at 11.4 µM]"},
      {"smiles": "CC(=O)C[C@H](O)[C@@H](NC(=O)OC(C)(C)C)C(C)C", "activity, negative = inhibition": "-9.61% [at 11.4 µM]"},
      {"smiles": "O=C(Cn1nc(C(F)F)cc1C(F)F)N/N=C/c1ccc2c(c1)OCO2", "AC50": "1580 nM (active)"},
      {"smiles": "Cn1nc(C(=O)NC2CCCCC2)c2ccccc2c1=O", "activity, negative = inhibition": "-26%"},
      {"smiles": "COCCNc1nc(-c2ccccc2OC)nc2ccccc12", "activity, negative = inhibition": "-35%"},
      {"smiles": "CCOc1ccc(C(=O)Nc2cccc(-c3cc4ccccc4oc3=O)c2)cc1[N+](=O)[O-]", "AC50": "1780 nM (active)"},
      {"smiles": "CCn1c(C)nc2cc(C(=O)NNS(=O)(=O)c3ccccc3F)ccc21", "activity, negative = inhibition": "-12.6%"},
      {"smiles": "COC(=O)CC[C@@H](C)[C@H]1CC[C@H]2[C@H]3CC[C@H]4C[C@@H]5CC[C@@]4(C)C3(O5)[C@@H](Br)[C@@H](Br)[C@@]12C", "activity, negative = inhibition": "-31% [at 11.4 µM]"},
      {"smiles": "CNc1ncnc2ccc(-c3ccccc3C#N)cc12", "AC50": "inactive"},
      {"smiles": "O=c1c2cc(Br)ccc2[nH]c(=S)n1Cc1cccnc1", "AC50": "1580 nM (active)"},
      {"smiles": "CC1(C)OCC([C@H](O)C2=CCCCC2=O)CO1", "activity, negative = inhibition": "2.21% [at 11.4 µM]"},
      {"smiles": "COC(=O)[C@H](C)[C@H]1C[C@]1(C)[C@H](NC(=O)OCc1ccccc1)c1ccccc1", "AC50": "251 nM (active)"},
      {"smiles": "COc1nc(Cl)nc(Cl)c1Cl", "note": "(tested in a mixture with another compound)", "activity, negative = inhibition": "-12.4% [at 11.4 µM]"},
      {"smiles": "Cc1sc(=NC(=O)c2ccco2)n(C)c1-c1ccccc1", "AC50": "8910 nM (active)"},
      {"smiles": "CC1(C)S[C@@H]2[C@H](NC(=O)[C@@H](NC(=O)N3CCNC3=O)c3ccccc3)C(=O)N2[C@H]1C(=O)O", "activity, negative = inhibition": "6.12% [at 25.6 µM]"},
      {"smiles": "CN(Cc1cccc2ccccc12)Cc1cccc2ccccc12", "AC50": "1580 nM (active)"},
      {"smiles": "Cn1cccc1C(=O)N1CCC2(CC1)CCN(c1ccccc1)CC2", "activity, negative = inhibition": "-18.5%"},
      {"smiles": "Cc1cccc(CNc2ccnc(-c3cccnc3)n2)c1", "AC50": "2510 nM (active)"},
      {"smiles": "CCC(=O)N(C)/C=C1\\Sc2ccccc2C1=O", "AC50": "20000 nM (active)"},
      {"smiles": "Cc1ccccc1CSc1nccn1-c1ccccc1", "AC50": "631 nM (active)"},
      {"smiles": "COc1ccc(C2=NC(C(F)(F)F)(C(F)(F)F)c3c(n(C)c(=O)n(C)c3=O)N2)cc1", "activity, negative = inhibition": "41.7%"},
      {"smiles": "O=c1c(-c2ccc(F)cc2)nc2cncnc2n1C1CC1", "activity, negative = inhibition": "4.09%"},
      {"smiles": "O[C@@H](c1cc(C(F)(F)F)nc2c(Cl)cc(Cl)cc12)[C@@H]1CCCCN1", "activity, negative = inhibition": "-14.3% [at 11.4 µM]"},
      {"smiles": "CCOC(=O)N/N=C1/C[C@@H](O)[C@@H](O)[C@@H]2[C@@H]3C(=O)N(CC)C(=O)[C@H]3CC[C@H]12", "activity, negative = inhibition": "-7.53% [at 11.4 µM]"},
      {"smiles": "Cc1ccc(-c2nn(-c3ccccc3)cc2/C=N/NS(=O)(=O)c2ccccc2)cc1", "AC50": "8910 nM (active)"},
      {"smiles": "Cc1ccc(-n2c(-c3cc(C)n(C)n3)n[nH]c2=S)cc1", "activity, negative = inhibition": "17.3%"},
      {"smiles": "CN(C)c1ccc(-c2cncnc2Nc2ccc(F)cc2)cc1", "AC50": "794 nM (active)"},
      {"smiles": "O=C(CNC(=O)c1ccco1)OCc1c(F)cccc1Cl", "AC50": "15800 nM (active)"},
      {"smiles": "COC(=O)[C@H](C)[C@@H]1C[C@@]1(C)[C@@H](NC(=O)OCc1ccccc1)c1ccccc1", "AC50": "316 nM (active)"},
      {"smiles": "O=C(c1cc(-c2ccco2)on1)N1CCOCC1", "activity, negative = inhibition": "-29.1%"},
      {"smiles": "N[C@@H](Cc1cccc([N+](=O)[O-])c1)C(=O)O", "activity, negative = inhibition": "-6.46% [at 11.4 µM]"},
      {"smiles": "CC(=O)[C@@H](C)CCO[C@@]1(C)OCC[C@@H]1C", "activity, negative = inhibition": "-8.65% [at 11.4 µM]"},
      {"smiles": "O=C(O)c1cc(-c2ccncc2)nc2ccccc12", "activity, negative = inhibition": "15.6% [at 11.4 µM]"},
      {"smiles": "CC(C)[C@H](Sc1nc(N)nc2nc[nH]c12)C(=O)O", "activity, negative = inhibition": "22.9% [at 11.4 µM]"},
      {"smiles": "O=C(Nc1ccccc1-c1nc2ccccc2[nH]1)c1ccc(S(=O)(=O)N2CCCCC2)cc1", "AC50": "2510 nM (active)"},
      {"smiles": "CCCCc1n[nH]c2c1/C(=N/O)CC(c1ccccc1)C2", "note": "(stereo not drawn)", "AC50": "447 nM (active)"},
      {"smiles": "CN(C)CCCN1CC(C(=O)O)CC1=O", "note": "(stereo not drawn)", "activity, negative = inhibition": "4.71%"},
      {"smiles": "CCSc1nc2nc(C)cc(C)n2n1", "activity, negative = inhibition": "-1.22%"},
      {"smiles": "CN(C)CCOC(=O)c1ccc(N)cc1", "activity, negative = inhibition": "-21.2% [at 11.4 µM]"},
      {"smiles": "CN(Cc1ccco1)c1ncnc2ccc(-c3ccccc3C#N)cc12", "AC50": "1260 nM (active)"},
      {"smiles": "CSc1ccc(NC(=O)NCCCN2CCN(c3ccccc3F)CC2)cc1", "AC50": "15800 nM (active)"},
      {"smiles": "CNCCc1ccccn1", "activity, negative = inhibition": "6.91% [at 25.6 µM]"},
      {"smiles": "CSc1nc(C)cc(Nc2ccc(O)c(CN3CCOCC3)c2)n1", "activity, negative = inhibition": "52.5% [at 11.4 µM]"}
    ]}
  ]
}
